Test systems include NCI-H23 lung; NCI-H226 lung; HOP-62 NSCLC; NCI-H460 lung; HOP-92 NSCLC; NCI-H522 lung; A549/ATCC NSCLC; 786-0 renal; COLO 205 colon; DU-145 prostate; MDA-MB-231 breast; RXF 393 renal; SF-268 CNS; SF-295 CNS; SF-539 CNS; UACC-257 melanoma; M14 melanoma; K-562 leukemia; MALME-3M melanoma.
Common to all, as to test: NCI-60 one-dose screen, 48 h (100 = growth as untreated, 0 = no growth, -100 = all killed)
What all share (details): 10 µM

About 83,000 compounds went through this panel and 20% of them were active in at least one assay; those are over-represented in the sample as a whole.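 A percent growth of 40 corresponds to 60% growth inhibition; 0 means no net growth; -100 means all cells died. Active threshold: below 10.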 Unmarked numbers belong to inactive results. Activity calls are given as the source filed them.

Consider `CC(C)C1=C(O)C2=C(C(=O)C1=O)[C@@]1(C)CCCC(C)(C)[C@@H]1CC2`, for which the growth in the assay with NCI-H23 lung is 65.8%; with NCI-H226 lung it was 83.5%; in the assay with HOP-62 NSCLC it was 70.6%; in the assay on NCI-H460 lung it was 37.6%; in the assay with HOP-92 NSCLC it was 53.6%; in the assay on NCI-H522 lung, 86.9%. In addition, the growth was 62.1% in the assay on A549/ATCC NSCLC; 78.7% in the assay with 786-0 renal; 92.7% in the assay on COLO 205 colon; 81.6% in the assay with DU-145 prostate; 103% with MDA-MB-231 breast; 84.3% in the assay on RXF 393 renal. Further, the growth in the assay with SF-268 CNS was 63.4%; in the assay on SF-295 CNS, 43.3%; in the assay on SF-539 CNS it was 90%; in the assay on UACC-257 melanoma it was 78.7%; in the assay on M14 melanoma, 80.7%.
Take `CC1OC2CC(=O)OC2C2=C1C(=O)c1c(O)c3c(c(O)c1C2=O)C1CC(O)C3(O)C(C)O1` (configuration not stated): the growth in the assay on NCI-H23 lung is -34.2% (active); with NCI-H226 lung it was -69% (active); in the assay on HOP-62 NSCLC, -49.5% (active); in the assay on NCI-H460 lung it was 2.35% (active); with HOP-92 NSCLC, -13% (active); in the assay with NCI-H522 lung, -66.4% (active). The growth in the assay with A549/ATCC NSCLC is 2.66% (active); in the assay on 786-0 renal, -12.3% (active); with COLO 205 colon, -73.5% (active); with DU-145 prostate, -94.9% (active); in the assay with K-562 leukemia, 6.27% (active); with MDA-MB-231 breast it was -16.3% (active). The growth in the assay on RXF 393 renal is -91.1% (active); in the assay with SF-268 CNS, 1.92% (active); in the assay on SF-295 CNS it was 3.26% (active); in the assay on SF-539 CNS, -84.2% (active); in the assay with UACC-257 melanoma, -58.4% (active); in the assay with M14 melanoma, -76.7% (active).
`COc1cc2c(cc1OC)C(C(CCCCCC(CCC(C)C)C1NCCc3cc(OC)c(OC)cc31)CCC(C)C)NCC2` (configuration not stated): the growth with NCI-H23 lung was -87.4% (active); in the assay on NCI-H226 lung it was -75.6% (active); in the assay with HOP-62 NSCLC it was -96.7% (active); in the assay with NCI-H460 lung it was -80.3% (active); with HOP-92 NSCLC, -90.4% (active); in the assay with NCI-H522 lung, -95.4% (active). Further, the growth in the assay with A549/ATCC NSCLC was -92.9% (active); with 786-0 renal, -97.8% (active); in the assay on COLO 205 colon it was -94.5% (active); in the assay with DU-145 prostate, -100% (active); in the assay on K-562 leukemia, 13.6%; in the assay on MDA-MB-231 breast, -81.9% (active). Besides, the growth in the assay on SF-268 CNS was -95.7% (active); in the assay on SF-295 CNS, -77.5% (active); with SF-539 CNS it was -97.4% (active); with UACC-257 melanoma, -92.5% (active); in the assay on M14 melanoma it was -93.6% (active).
For the molecule `COc1cc(C2CC(c3ccccc3)=NN2C(C)=O)cc(OC)c1OC` (configuration not stated), the growth in the assay on NCI-H23 lung is 64.1%; in the assay on NCI-H226 lung it was 82.1%; in the assay with HOP-62 NSCLC it was 68.2%; in the assay on NCI-H460 lung, 15.5%; with HOP-92 NSCLC, 76.1%; in the assay on NCI-H522 lung it was 7.46% (active). The growth in the assay with A549/ATCC NSCLC is 54.7%; in the assay with 786-0 renal, 62.2%; in the assay on COLO 205 colon it was 35.3%; in the assay with DU-145 prostate, 49.3%; in the assay with K-562 leukemia it was 36.9%; with MDA-MB-231 breast, 75.3%. In addition, the growth in the assay on RXF 393 renal is 55%; with SF-268 CNS it was 46.2%; with SF-295 CNS, 7.61% (active); in the assay with SF-539 CNS, 28.3%; in the assay with UACC-257 melanoma, 64%; with M14 melanoma, 29.7%.
Regarding `Cc1cc(CSc2ccccc2C(=O)N2CC=C(c3ccccc3)CC2)on1`, the growth with NCI-H23 lung is 89.4%; in the assay on NCI-H226 lung, 88.4%; in the assay on HOP-62 NSCLC, 92.2%; with NCI-H460 lung it was 100%; with HOP-92 NSCLC it was 93.4%; in the assay with NCI-H522 lung, 75.3%. Also, the growth is 94.6% in the assay on A549/ATCC NSCLC; 94.5% in the assay on 786-0 renal; 107% in the assay with COLO 205 colon; 107% with DU-145 prostate; 89.1% in the assay on K-562 leukemia; 95.8% in the assay with MALME-3M melanoma. Further, the growth in the assay on MDA-MB-231 breast is 95.3%; in the assay on RXF 393 renal, 107%; in the assay with SF-268 CNS it was 108%; with SF-295 CNS it was 99.6%; in the assay on SF-539 CNS, 92.9%; in the assay with M14 melanoma, 108%.
For the molecule `CN1CCN(CCCn2c(=O)c3sc4ncccc4c3n3nnc(-c4ccccc4)c23)CC1`, the growth is 77.3% with NCI-H23 lung; 108% in the assay on NCI-H226 lung; 21.7% in the assay on HOP-62 NSCLC; -77.1% (active) with NCI-H460 lung; 48.9% in the assay on HOP-92 NSCLC; -83.9% (active) in the assay with NCI-H522 lung. The growth in the assay on A549/ATCC NSCLC was 12%; in the assay with 786-0 renal, 5.36% (active); with COLO 205 colon, -96.5% (active); in the assay on DU-145 prostate, 31.5%; with K-562 leukemia it was -32.5% (active); in the assay on MDA-MB-231 breast, -45.5% (active). Also, the growth in the assay with RXF 393 renal was -68.3% (active); in the assay with SF-268 CNS it was -10.8% (active); with SF-295 CNS it was -76.1% (active); in the assay on SF-539 CNS, -90.5% (active); in the assay with UACC-257 melanoma, -88.8% (active); in the assay on M14 melanoma, -82.7% (active).
On to `Cc1ccc(C(=O)/C=C/c2ccccc2)s1`, for which the growth was 109% with NCI-H23 lung; 93.8% with NCI-H226 lung; 120% in the assay with HOP-62 NSCLC; 108% in the assay on NCI-H460 lung; 144% in the assay with HOP-92 NSCLC; 93.5% with NCI-H522 lung. Besides, the growth in the assay on A549/ATCC NSCLC is 101%; in the assay on 786-0 renal it was 86.7%; in the assay with COLO 205 colon, 134%; in the assay with DU-145 prostate, 92%; in the assay on K-562 leukemia, 108%; with MDA-MB-231 breast, 112%. The growth in the assay with RXF 393 renal was 94.3%; in the assay with SF-268 CNS, 99%; with SF-295 CNS, 92.6%; with SF-539 CNS, 132%; in the assay with UACC-257 melanoma, 121%; in the assay with M14 melanoma it was 86.9%.
As for `CC(C)c1ccc(C(C)C(=O)N(CC2=C(C(C)c3ccccn3)c3ccccc3C2)C(C)C)cc1` (configuration not stated), the growth in the assay with NCI-H23 lung is 26.3%; with NCI-H226 lung, 57.1%; with HOP-62 NSCLC, 59.2%; in the assay with NCI-H460 lung it was 23.1%; with HOP-92 NSCLC, 20.3%; in the assay with NCI-H522 lung, 24.9%. For the same molecule, the growth is 36% with A549/ATCC NSCLC; 40.9% in the assay with 786-0 renal; 35.7% with COLO 205 colon; 57.6% with DU-145 prostate; 24.5% with K-562 leukemia; 48.4% with MDA-MB-231 breast. Also, the growth in the assay with RXF 393 renal was 45.6%; in the assay with SF-268 CNS, 46%; with SF-295 CNS, 25.6%; in the assay on SF-539 CNS it was 61.4%; in the assay on UACC-257 melanoma, 49.3%; in the assay on M14 melanoma, 48.1%.

These data come from PubChem BioAssay (NCI).
